Results as given in PubChem BioAssay (Tox21).
Records with an inconclusive call do not appear. A call without a number means that no potency is given here. Calls of active or inactive are those of the source. Calls come from the whole dose curve; as a rule, active = well fitted activation curve with a large enough effect in the repeat runs; inconclusive = weak or mixed curves; inactive = flat fitted curve, though single readings scatter.

Assay: A CellTox Green Cytotoxicity Assay to monitor cytotoxicity in HepG2 cells - 8 hour (AID 1224890); note: nearly all actives have a fitted effect of over 45% in size
Conditions: CellTox Green fluorescence; series mostly up to 76.8 µM
Description: National Center for Advancing Translational Sciences [NCATS]
NIH Chemical Genomics Center [NCGC]
U.S. Environmental Protection Agency [EPA]
National Institutes of Environmental Health Sciences [NIEHS]
National Toxicology Program [NTP]
Cell-based models are critical for drug discovery. Determining the natural cytotoxic effects resulting from test compounds is an essential research activity. A CellTox Green Cytotoxicity Assay to monitor cytotoxicity in real time of continues cell culture during 40 hours of the compound treatment was used to screen Tox21 10K library compounds in HepG2 cells. CellTox Green Cytotoxicity Assay is a nonlytic, homogeneous, biofluorescent method to measure cytotoxicity in cell culture after experimental manipulation. The assay system uses a proprietary asymmetric cyanine dye that is excluded from viable cells but preferentially stains the dead cell's DNA. […] Viable cells produce no appreciable increases in fluorescence. Therefore, the fluorescence signal produced by the binding interaction with dead cell DNA is proportional to cytotoxicity.
The mixture of HepG2 cell suspension and reagents were dispensed at 600cells/6 ul/well in 1536-well tissue culture treated black solid bottom plates using a Multidrop dispenser. After the assay plates were incubated at a 37 C/5% CO2 incubator for 5 hours, 23 nL of compounds dissolved in DMSO, positive and negative controls was transferred to the assay plate by a pintool work station. The plates were incubated at 37 C for 40 hours. The fluorescence intensity were measured at 0h, 8h, 16h, 24h, 32h and 40h time points using ViewLux plate reader during compound treatment.
Potency is the fitted concentration of half-maximal effect.

| SMILES | Potency |
| --- | --- |
| N#Cc1c(-c2ccc(Cl)cc2)[nH]c(C(F)(F)F)c1Br | inactive |
| COc1ccc(OC)c(C=O)c1 | inactive |
| CCCCCCCCCCCCCC[P+](CCCCCC)(CCCCCC)CCCCCC (tested in a mixture with another compound) | 43.7 µM (active) |
| CC(C)[C@H](C(=O)OC(C#N)c1cccc(Oc2ccccc2)c1)c1ccc(OC(F)F)cc1 (stereo not given in full) | inactive |
| C1CCC2CCCCC2C1 (stereo not given) | inactive |
| Nc1ccc(Cl)cc1C(=O)c1ccccc1 | inactive |
| CCOc1cc(C(C)(C)C)ccc1C1COC(c2c(F)cccc2F)=N1 (stereo not given) | inactive |
| O=[N+]([O-])c1ccc2ccc3cccc4ccc1c2c34 | inactive |
| COc1cccc2c1C(=O)c1c(O)c3c(c(O)c1C2=O)C[C@@](O)(C(=O)CO)CC3OC1CC(N2CCOC(OC)C2)C(O)C(C)O1 (stereo not given in full) | 21.3 µM (active) |
| Cc1c(Cl)c(=O)oc2cc(OP(=O)(OCCCl)OCCCl)ccc12 | inactive |
| C=CC(=O)OCC(COC(=O)C=C)(COC(=O)C=C)COC(=O)C=C | inactive |
| Oc1c(Cl)c(Cl)cc(Cl)c1Cl | inactive |
| N#CCCC(Br)(C#N)CBr (stereo not given) | 54.9 µM (active) |
| O=C(CBr)c1ccc(O)cc1 | inactive |
| CN(C)[C@@H]1C(=O)C(C(N)=O)=C(O)[C@@]2(O)C(=O)C3=C(O)c4c(O)ccc(Cl)c4[C@@](C)(O)[C@H]3C[C@@H]12 | inactive |
| N#Cc1ccccc1N | inactive |
| CC(C)(C)c1ccc(CSc2cnn(C(C)(C)C)c(=O)c2Cl)cc1 | inactive |
| COc1cccc(C(=O)CCN[C@@H](C)[C@H](O)c2ccccc2)c1 | inactive |
| BrCBr | inactive |
| ClC1=C(Cl)[C@]2(Cl)[C@@H]3[C@@H](Cl)[C@H](Cl)C[C@@H]3[C@@]1(Cl)C2(Cl)Cl | inactive |

| SMILES | Potency |
| --- | --- |
| CC(=O)C(Cl)(Cl)Cl | inactive |
| c1cc[c]([Sb]([c]2ccccc2)[c]2ccccc2)cc1 | inactive |
| Clc1ccc(C(c2ccccc2Cl)C(Cl)(Cl)Cl)cc1 (stereo not given) | inactive |
| SCc1ccco1 | inactive |
| CCSC(C)CC1CC(=O)C(/C(CC)=N/OC/C=C/Cl)=C(O)C1 (stereo not given) | inactive |
| CCOP(=O)(NC(C)C)Oc1ccc(SC)c(C)c1 (stereo not given) | inactive |
| O=C(CCl)Nc1ccccc1 | inactive |
| Cc1cc(Cl)ccc1O[C@H](C)C(=O)O | inactive |
| COS(=O)(=O)c1ccc(C)cc1 | inactive |
| CCc1ccccc1C | inactive |
| CN(CCCC(O)c1cccnc1)N=O (stereo not given) | inactive |
| CC1(C)C(/C=C(\Cl)C(F)(F)F)C1C(=O)OC(C#N)c1cccc(Oc2ccccc2)c1 (stereo not given) | inactive |
| CN(C)CCc1c[nH]c2ccc(O)cc12 | inactive |
| Cc1ccc(C(=O)Cl)cc1 | inactive |
| Cc1cc(N=Nc2ccccc2C)ccc1N | inactive |
| O=c1oc2ccccc2c(O)c1Cc1c(O)c2ccccc2oc1=O | inactive |
| Oc1ccccc1Br | inactive |
| Clc1ccc(C(Cl)(Cl)Cl)c(Cl)c1 | inactive |
| CCOP(=S)(OCC)SCS(=O)(=O)CC | inactive |
| CC(C)CBr | inactive |
